{"source": "PubChem BioAssay (EPA / NIEHS)", "key": {"[1]": {"experiment": "TOX21_p53_BLA_p2_viability: Viability Assessment in the Tox21 HCT-116 p53 Agonism Beta-lactamase Assay, Phase 2 (AID 2283591);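 note: actives lower the ATP signal meaning cytotoxicity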", "outline": "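HCT116 p53-bla cells, 4000/well, dosed after 5 h plating (217-fold dilution of DMSO stocks) and incubated 16 h at 37C. Viability taken as cellular ATP by CellTiter-Glo luminescence after 30 min RT; signal loss marks cytotoxicity.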"}, "[2]": {"experiment": "TOX21_p53_BLA_p3_viability: Viability Assessment in the Tox21 HCT-116 p53 Agonism Beta-lactamase Assay, Phase 3 (AID 2283593)", "outline": "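HCT116 cells, 4000/well, dosed 5 h after plating by pin transfer (217-fold dilution from DMSO stock) and incubated 16 h at 37C, 5% CO2. Viability read as ATP luminescence with CellTiter-Glo after 30 min at room temperature.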"}, "[3]": {"target": "Cellular tumor antigen p53 (Homo sapiens) (UniProt P04637)", "sequence (P04637 whole entry, looked up)": "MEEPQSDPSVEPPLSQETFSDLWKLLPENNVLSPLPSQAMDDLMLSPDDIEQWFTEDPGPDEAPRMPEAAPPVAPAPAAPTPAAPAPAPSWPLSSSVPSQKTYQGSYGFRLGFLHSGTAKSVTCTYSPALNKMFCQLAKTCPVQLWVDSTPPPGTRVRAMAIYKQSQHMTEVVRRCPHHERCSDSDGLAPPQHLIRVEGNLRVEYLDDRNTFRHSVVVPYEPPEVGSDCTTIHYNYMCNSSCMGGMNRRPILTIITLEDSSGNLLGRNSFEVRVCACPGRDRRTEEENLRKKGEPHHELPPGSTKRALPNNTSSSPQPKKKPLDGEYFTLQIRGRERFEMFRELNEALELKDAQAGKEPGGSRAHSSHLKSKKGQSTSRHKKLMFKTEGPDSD", "experiment": "TOX21_p53_BLA_p3_ratio: Tox21 HCT-116 p53 Agonism Beta-lactamase Assay, Ratio, Phase 3 (AID 2283596)", "outline": "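Cells were seeded at 4000/well, rested 5 h at 37C, then dosed with DMSO compound solutions (217-fold dilution) for 16 h. CCF4-AM substrate was loaded for 2 h at room temperature, and the 460/530 nm emission ratio was fitted for gain of signal versus DMSO.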"}, "[4]": {"experiment": "TOX21_p53_BLA_p4_viability: Viability Assessment in the Tox21 HCT-116 p53 Agonism Beta-lactamase Assay, Phase 4 (AID 2283597);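 note: hits lower the luminescence signal meaning cytotoxicity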", "outline": "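Cytotoxicity was inferred from loss of CellTiter-Glo luminescence. HCT116 cells had been dosed with compounds after 5 h plating, incubated 16 h at 37C and 5% CO2, and exposed to the CCF4-AM substrate for 2 h.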"}, "[5]": {"experiment": "TOX21_p53_BLA_p5_viability: Viability Assessment in the Tox21 HCT-116 p53 Agonism Beta-lactamase Assay, Phase 5 (AID 2283600)", "outline": "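Luciferase-coupled ATP quantitation of cells treated for 16 h (37C, 5% CO2) with test chemicals delivered in DMSO via a 217-fold dilution; 4000 cells/well; reagent incubated 30 min at room temperature before luminescence reading.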"}, "[6]": {"target": "Cellular tumor antigen p53 (Homo sapiens) (UniProt P04637)", "experiment": "TOX21_p53_BLA_p4_ratio: Tox21 HCT-116 p53 Agonism Beta-lactamase Assay, Ratio, Phase 4 (AID 2283601)", "outline": "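HCT-116 p53 beta-lactamase reporter cells (4000/well) preincubated 5 h, then compound (217-fold dilution of DMSO stock) for 16 h at 37C. CCF4-AM substrate added 2 h at room temperature; 460/530 nm emission ratio fitted upward versus DMSO.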"}, "[7]": {"target": "Cellular tumor antigen p53 (Homo sapiens) (UniProt P04637)", "experiment": "TOX21_p53_BLA_p5_ratio: Tox21 HCT-116 p53 Agonism Beta-lactamase Assay, Ratio, Phase 5 (AID 2283599)", "outline": "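HCT-116 p53-bla cells (4000/well) plated 5 h, dosed with compound (217-fold DMSO dilution) for 16 h at 37 C; CCF4-AM substrate 2 h at room temperature. Activity is the 460/530 nm emission ratio (405 nm excitation), fitted in gain-of-signal direction versus DMSO.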"}, "[8]": {"experiment": "CCTE_Harrill_HTTr_Viability_MCF7: CCTE's 6-hour Cell Viability Assessment for the High-Throughput Transcriptomics (HTTr) Platform, in MCF-7 cells cultured in DMEM + 10% fetal bovine serum, Harrill Lab (AID 2284010; active = hit-call score of the fitted dose curve at least 0.9, where 1 is the maximum; inactive = score below 0.9)", "outline": "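Eight-point concentration series, six-hour exposure. Propidium iodide exclusion imaged to assess membrane integrity as a cytotoxicity readout; bidirectional fitting was done with DMSO as negative control and activity baseline.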"}, "[9]": {"experiment": "CCTE_Harrill_HTTr_CellCount_MCF7: CCTE's Cell Proliferation Assessment for the High-Throughput Transcriptomics (HTTr) Platform, Harrill Lab (AID 2284012);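 note: intended direction is loss of nuclei count meaning fewer cells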", "outline": "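For this full-screen endpoint, MCF-7 cultures received eight compound dilutions for six hours. Well nuclei counts from Hoechst imaging were analyzed relative to DMSO.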"}}, "note": "Inconclusive results are not listed. Activity calls are given as the source filed them. Rule for the calls, unless noted: active = hit-call score of the fitted dose curve at least 0.9, where 1 is the maximum; inconclusive = response in the unintended direction; inactive = score below 0.9."}
{"smiles": "CCN(CC)C(=O)N[C@H]1C[C@@H]2c3cccc4[nH]cc(c34)C[C@H]2N(C)C1", "values": [{"measurement": "outcome", "setting": "[1]", "result": "inactive"}, {"measurement": "outcome", "setting": "[2]", "result": "inactive"}, {"measurement": "outcome", "setting": "[3]", "result": "inactive"}, {"measurement": "outcome", "setting": "[4]", "result": "inactive"}, {"measurement": "outcome", "setting": "[5]", "result": "inactive"}]}
{"smiles": "CCOC(=O)CBr", "values": [{"measurement": "outcome", "setting": "[1]", "result": "inactive"}, {"measurement": "outcome", "setting": "[2]", "result": "inactive"}, {"measurement": "outcome", "setting": "[3]", "result": "inactive"}, {"measurement": "outcome", "setting": "[4]", "result": "inactive"}, {"measurement": "outcome", "setting": "[5]", "result": "inactive"}, {"measurement": "outcome", "setting": "[6]", "result": "inactive"}]}
{"smiles": "Cc1cc(C)cc(C(=O)OC2C[C@H]3CC[C@@H](C2)N3C)c1", "note": "(stereo not given in full)", "values": [{"measurement": "outcome", "setting": "[1]", "result": "inactive"}, {"measurement": "outcome", "setting": "[2]", "result": "inactive"}, {"measurement": "outcome", "setting": "[4]", "result": "inactive"}, {"measurement": "outcome", "setting": "[5]", "result": "inactive"}, {"measurement": "outcome", "setting": "[6]", "result": "inactive"}]}
{"smiles": "Nc1ccccc1C(=O)O", "values": [{"measurement": "outcome", "setting": "[1]", "result": "inactive"}, {"measurement": "outcome", "setting": "[2]", "result": "inactive"}, {"measurement": "outcome", "setting": "[3]", "result": "inactive"}, {"measurement": "outcome", "setting": "[7]", "result": "inactive"}, {"measurement": "outcome", "setting": "[5]", "result": "inactive"}, {"measurement": "outcome", "setting": "[6]", "result": "inactive"}]}
{"smiles": "O=C(OCCN1CCCCC1)C(O)(c1ccccc1)c1ccccc1", "values": [{"measurement": "outcome", "setting": "[1]", "result": "inactive"}, {"measurement": "AC50", "setting": "[2]", "result": "42.4 µM (active)"}, {"measurement": "outcome", "setting": "[3]", "result": "inactive"}, {"measurement": "outcome", "setting": "[7]", "result": "inactive"}, {"measurement": "outcome", "setting": "[6]", "result": "inactive"}]}
{"smiles": "CSCCCN=C=S", "values": [{"measurement": "outcome", "setting": "[1]", "result": "inactive"}, {"measurement": "outcome", "setting": "[2]", "result": "inactive"}, {"measurement": "AC50", "setting": "[3]", "result": "20.9 µM (active)"}, {"measurement": "outcome", "setting": "[7]", "result": "inactive"}, {"measurement": "outcome", "setting": "[5]", "result": "inactive"}]}
{"smiles": "CCCCc1c(C)nc(NCC)[nH]c1=O", "values": [{"measurement": "outcome", "setting": "[1]", "result": "inactive"}, {"measurement": "outcome", "setting": "[2]", "result": "inactive"}, {"measurement": "outcome", "setting": "[3]", "result": "inactive"}, {"measurement": "outcome", "setting": "[7]", "result": "inactive"}, {"measurement": "outcome", "setting": "[5]", "result": "inactive"}, {"measurement": "outcome", "setting": "[8]", "result": "inactive"}, {"measurement": "outcome", "setting": "[9]", "result": "inactive"}]}
{"smiles": "[O]=[Cr](=[O])([OH])[O][Cr](=[O])(=[O])[OH]", "values": [{"measurement": "AC50", "setting": "[1]", "result": "15.1 µM (active) [middle of 4 runs]"}, {"measurement": "AC50", "setting": "[2]", "result": "11.4 µM (active) [middle of 4 runs]"}, {"measurement": "AC50", "setting": "[4]", "result": "18.4 µM (active) [middle of 4 runs]"}, {"measurement": "AC50", "setting": "[7]", "result": "13.2 µM (active) [middle of 4 runs]"}, {"measurement": "AC50", "setting": "[5]", "result": "28.1 µM (active) [middle of 4 runs]"}, {"measurement": "AC50", "setting": "[6]", "result": "13.6 µM (active) [middle of 4 runs]"}]}
